Consider 39 compounds from PubChem BioAssay (NCI).

About 83,000 compounds went through this panel and 20% of them were active in at least one assay; those are over-represented in the sample as a whole.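 Negative percent growth values reflect cell death: -40 means 40% of the cells present at the start died, and -100 means all died.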 Values without a mark were called inactive. Active and inactive are the calls of the source. How the source made its calls: active means growth percent below 10; inactive means the rest.

The experiment concerns HL-60(TB) leukemia. The experiment in a line: NCI-60 one-dose screen, 48 h (100 = growth as untreated, 0 = no growth, -100 = all killed). Conditions: 10 µM unless noted.
Turning to `COc1ccc2cc(-c3cnc4nonc4n3)ccc2c1`, the growth is -12% (active).

As for `CCOC(=O)c1cnc2ccc(Br)cc2c1Nc1cccc(S(N)(=O)=O)c1`, the growth is 99.5%.

In the case of `CN1CCN(CCCOc2ccc3nc(Nc4ccc(Cl)c(C(F)(F)F)c4)ccc3c2)CC1`, the growth is 63.7%.

For `O=C1c2cc3c(cc2-c2c1c1ccc(Cl)cc1c(=O)n2CCCN1CCOCC1)OCO3`, the growth was 16.7%.

Regarding `COc1ccc(C(=O)N2NC(=O)/C(=C/c3cn(-c4ccccc4)nc3-c3ccccc3)N=C2c2ccccc2)cc1`, the growth was 103%.

As for `COc1ccc(-c2nc(SCCC(C)C)nc(Nc3ccc(C(=O)O)cc3)c2C#N)cc1`, the growth was 71.6%.

On to `O=S1(=O)C=C(c2ccccc2)C(c2ccccc2)=C1`, for which the growth was -16.3% (active).

Regarding `CCn1c(=S)[nH]c2c(=O)n(C)c(=O)n(C)c21`, the growth is 100%.

As to `OCc1cnc2ccccc2c1NC1CCCCCC1`, the growth was 88.5%.

As for `C/C=C(/C)C(=O)OC1C=C(CO)C(=O)C(OC(=O)C(C)(O)C(C)Cl)C1C(C)C` (centres undefined), the growth is -25.3% (active).

Consider `Cc1ccc(Cc2c(C=O)nc(N)[nH]c2=O)c2ccccc12`, for which the growth is 36.1%.

For the compound `NC(=O)c1cc(Cl)ccc1NC(=O)COc1ccccc1`, the growth was -0.779% (active).

With `Cc1c2ncccc2nc2[nH]c3ccc(OCCN(C)C)cc3c12`, the growth was 15.9%.

On to `O=C(Nc1ccc(CN2CCOCC2)c(C(F)(F)F)c1)c1nc2ccc3[nH]ncc3c2c2c1CCCC2`, for which the growth was 98.1%.

On to `NCCn1cc(-c2nc(-c3c[nH]c4ncccc34)cs2)c2cc(F)ccc21`, for which the growth is 62%.

For `C=C1C(=O)O[C@H]2[C@H]1CC/C(COC(=O)CCCCCCC(=O)OC/C1=C/CC[C@@]3(C)O[C@H]3[C@H]3OC(=O)C(=C)[C@@H]3CC1)=C\CC[C@@]1(C)O[C@@H]21`, the growth is -13.8% (active).

For `COC(=O)[C@H](C)NC(=O)c1ccc(NC(=O)c2[nH]c(C)c(Cl)c2Cl)c(OCCN)c1`, the growth is 95.2%.

As for `CCc1oc2ccccc2c1C(=O)c1cc(Br)c(O)c(Br)c1`, the growth was 53%.

As to `COc1ccc(C(=O)c2cc(C)c(OC)c(C)c2)c(OC)c1NC(C)=O`, the growth is -26.3% (active).

Regarding `CC(=O)c1cc2c(o1)C(=O)c1ccccc1C2=O`, the growth was -36.5% (active).

As to `CNC(=O)c1cc(Oc2cccc3nc(NC(=O)Nc4cc(C(F)(F)F)cc(C(F)(F)F)c4)ccc23)ccn1`, the growth is 70.5%.

For `Cc1c(O)c(O)cc2c3c(oc12)CC(c1ccc2c(c1)OCO2)CC3=O` (centres undefined), the growth is 73.7%.

Turning to `COc1cc2c(cc1C)NC(=O)/C2=C\c1c[nH]c2ccccc12`, the growth is 47.5%.

`O=C1/C(=C/c2ccccn2)SC(=S)N1N1CCOCC1`: the growth is 97.2%.

Take `COc1cc(C2CC(=O)Nc3c2cnn3C)cc(OC)c1OC` (centres undefined): the growth is 97.6%.

Turning to `CCOC(=O)C1=C(c2ccccc2)N=C2SC=C(c3cccc([N+](=O)[O-])c3)N2C1c1ccc(O)cc1` (centres undefined), the growth is 107%.

In the case of `O=C(Nc1cccc(-n2cc(-c3ccncc3)c(-c3ccc(O)c(Cl)c3)n2)c1)c1ccc(Cl)c(Cl)c1`, the growth is 33.9%.

On to `O=[N+]([O-])c1ccc(N2c3ccncc3Sc3ccncc32)cc1`, for which the growth was 102%.

Regarding `Cc1cc(C)c(S(=O)(=O)N2CCN(c3cc4c(cc3F)c(=O)c(C(=O)O)cn4C3CC3)CC2)c(C)c1`, the growth is 8.72% (active).

For `Cc1ccc2oc(=O)cc(/C(=C3/C=CC=N3)c3ccc[nH]3)c2c1`, the growth was -13.6% (active).

With `CC(C)C(=O)Nc1nc2c(s1)CCCc1ccn(S(=O)(=O)c3ccccc3)c1-2`, the growth was 83.8%.

In the case of `COC(=O)[C@H]1CCCN1C(=O)[C@H]1CCCN1C(=O)[C@@H](Cc1c[nH]c2ccccc12)NC(=S)Nc1cc(C(F)(F)F)cc(C(F)(F)F)c1`, the growth is 31.2%.

On to `COc1cccc(Sc2ccc([N+](=O)[O-])c3no[n+]([O-])c23)c1`, for which the growth is 2.91% (active).

In the case of `CN(C)c1ccc(-c2ccc3[nH]c(=O)nc(-c4ccccc4)c3c2)cn1`, the growth was 3.35% (active).

With `Fc1ccc2[nH]cc(-c3nc(-c4c[nH]c5ncccc45)cs3)c2c1`, the growth was 14%.

Regarding `COc1ccccc1/C=C/C(=O)c1ccccc1`, the growth was 51.8%.

In the case of `COc1cc(-c2c3c(cn2CCN2CCCCC2)-c2oncc2CC3)cc(OC)c1OC`, the growth is 109%.

Take `O=C1NC(=O)C(Cc2ccc(OCc3ccc(-c4cc(F)c(F)c(F)c4)cc3)cc2)S1` (centres undefined): the growth is 106%.

Turning to `C#CC(F)(F)[C@]1(O)CC[C@H]2[C@@H]3CCC4=CC(=O)CCC4=C3[C@@H](c3ccc(C4CC4)cc3)C[C@@]21C`, the growth was -61.1% (active).
